Assay [1] concerns the target Peroxisome proliferator-activated receptor gamma (Homo sapiens) (UniProt P37231). Nature of the assay: qHTS assay for small molecule antagonists of peroxisome proliferator-activated receptor gamma signaling (AID 588537; active = well fitted inhibition curve with a large enough effect in the signal ratio, with a control signal flat, not every such curve was filed as active; the % refers to the signal ratio; note: potency is the fitted concentration of half-maximal effect). The method, boiled down: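 Read-out: CCF4 fluorescence (ex 405, em 460/530 nm) after 2 h at RT. Cells were HEK293 carrying a UAS-bla reporter and treated 16 h at 37 C with compound plus rosiglitazone (50 nM final). Normalized to rosiglitazone and DMSO.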
In general terms: qHTS replaces the single test concentration by a dilution series.

Assay [2] can be described thus: qHTS assay for small molecule agonists of retinoid X receptor alpha signaling (AID 588544; calls by dose curve). The conditions noted are these: HEK293T RXRa-UAS-bla, beta-lactamase reporter, 18 h; 530 nm emission.
For assay [3], the target named is Retinoic acid receptor RXR-alpha (Homo sapiens) (UniProt P19793). The assay is described as above.
Retinoic acid receptor RXR-alpha (Homo sapiens), sequence (P19793 whole entry, looked up): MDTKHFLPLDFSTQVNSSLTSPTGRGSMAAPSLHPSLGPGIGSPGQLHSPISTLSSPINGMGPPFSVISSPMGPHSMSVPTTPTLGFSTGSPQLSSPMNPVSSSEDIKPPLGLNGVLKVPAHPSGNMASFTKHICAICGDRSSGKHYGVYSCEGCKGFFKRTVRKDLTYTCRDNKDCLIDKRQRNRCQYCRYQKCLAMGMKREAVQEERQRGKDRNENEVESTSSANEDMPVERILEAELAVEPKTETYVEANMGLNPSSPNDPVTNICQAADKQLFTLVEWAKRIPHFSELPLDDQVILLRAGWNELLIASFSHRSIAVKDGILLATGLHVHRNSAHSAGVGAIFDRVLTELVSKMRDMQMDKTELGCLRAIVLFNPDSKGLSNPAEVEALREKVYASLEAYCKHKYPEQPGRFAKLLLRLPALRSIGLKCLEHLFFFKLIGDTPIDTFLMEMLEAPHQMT
The target in assay [4] is Thyroid hormone receptor beta (Homo sapiens) (UniProt P10828). As to the kind of experiment: qHTS assay for small molecule agonists of thyroid hormone receptor beta signaling (AID 588545; calls by dose curve;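 note: 0% = DMSO only and 100% = 10 nM T3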). In a few lines:
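Beta-lactamase reporter activity under TR response element control is measured in HEK 293 cells after 18 hrs compound exposure. Signal is ratiometric CCF4 fluorescence, 460/530 nm.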

Assay [5] in a line: qHTS assay for small molecule antagonists of retinoid X receptor alpha signaling (AID 588546; active = well fitted inhibition curve with a large enough effect in the signal ratio, with a control signal flat, not every such curve was filed as active; the % refers to the signal ratio;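 note: cells stimulated with 9-cis-retinoic acid as agonist; % is set by controls: 0 for no effect and ±100 for the full control effect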). The conditions noted are these: HEK293T RXRa-UAS-bla, beta-lactamase ratio, antagonist mode; measured here: W530 green channel, cytotoxicity proxy. The method, boiled down:
(§1)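 Beta-lactamase reporter inhibition, read as CCF4 fluorescence ratio (ex 405, em 460/530 nm) after 2 h at RT. HEK293T UAS-bla cells, 2500/well, were stimulated with 9-cis-RA at 500 or 100 nM final alongside test compound for 18 h at 37 C.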

Assay [6] has as its target Retinoic acid receptor RXR-alpha (Homo sapiens) (UniProt P19793). The assay is described as above. The note with it: HEK293T RXRa-UAS-bla, beta-lactamase ratio, antagonist mode. In a few lines:
as §1

Assay [7] concerns the target Thyroid hormone receptor beta (Homo sapiens) (UniProt P10828). As to the kind of experiment: qHTS assay for small molecule antagonists of thyroid hormone receptor beta signaling (AID 588547; active = well fitted inhibition curve with a large enough effect in the signal ratio, with a control signal flat, not every such curve was filed as active; the % refers to the signal ratio;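 note: cells stimulated with 0.4 nM T3 agonist during compound exposure; series mostly up to about 77 µM; % is set by controls: 0 for no effect and ±100 for the full control effect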). The note with it: TR-UAS-bla HEK293, beta-lactamase ratio, antagonist mode, 18 h. The method, boiled down:
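TR-UAS-bla GripTite HEK293 cells in 2% charcoal/dextran FBS medium; compounds 0.59 nM to 92 uM with T3 at 0.4nM final, 18 h at 37 C. Beta-lactamase read by CCF4 fluorescence (460/530 nm); Hill fits gave IC50 and efficacy.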

The target in assay [8] is Voltage-gated inwardly rectifying potassium channel KCNH2 (Homo sapiens) (UniProt Q12809). As to the kind of experiment: qHTS Assay for Small Molecule Inhibitors of the Human hERG Channel Activity (AID 588834).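 Note: lower thallium flux fluorescence means stronger hERG block; nearly all actives have a fitted effect of over 50% in size.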 Note: potency is the fitted concentration of half-maximal effect. The method, boiled down:
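Thallium serves as surrogate for K+ influx through BacMam-delivered hERG in U2OS cells. Compounds are added for about 10 minutes after dye loading; stimulation buffer then starts flux, monitored kinetically on FDSS.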

Assay [9] addresses Luciferin 4-monooxygenase (Photinus pyralis) (UniProt P08659). Nature of the assay: Biochemical firefly luciferase enzyme assay for NPC (AID 624030).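 Note: purified P. pyralis luciferase at 10 nM with luciferin and ATP substrate; series mostly up to about 59 µM; 0% = DMSO and -100% = full luciferase inhibition by PTC124 control; nearly all actives have a fitted effect of over 70% in size.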 The method, boiled down:
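Purified P. pyralis luciferase at 10 nM in 50 mM Tris Acetate (final), luminescence read within 5 minutes of enzyme addition to compounds. Activity normalised to PTC124 versus DMSO; concentration-response curves classed by r2, magnitude and activity.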

Assay [10] is described as follows: S16 Schwann cell viability assay (CellTiter-Glo assay) (AID 624031). Note: nearly all actives have a fitted effect of over 70% in size. Note: potency is the fitted concentration of half-maximal effect. In a few lines:
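Parental S16 cells, 24 h compound, 37 °C. ATP-luminescence viability; DMSO = 0% activity, empty wells as reference; curves classified by fit quality and efficacy.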
A general note: ATP-based viability assays read luminescence as a measure of living cells.

This note sets out measurements from PubChem BioAssay (NCATS).

Values joined by “and” are separate entries in the source; they are usually repeats but may differ in a detail not shown here. Equal values may be shown once. Results filed as inconclusive are left out. Some compounds were tested as several samples or in several runs, with calls that do not always agree. Active and inactive are the calls of the source. Unless noted, calls come from the whole dose curve; as a rule, active = well fitted curve in the direction sought with a large enough effect; inconclusive = small, poorly fitted or top-dose-only effect, or another doubt; inactive = no such curve, though single readings can be large; an effect the other way counts as inactive or inconclusive.

Luciferin 4-monooxygenase (Photinus pyralis), sequence (P08659 whole entry, looked up): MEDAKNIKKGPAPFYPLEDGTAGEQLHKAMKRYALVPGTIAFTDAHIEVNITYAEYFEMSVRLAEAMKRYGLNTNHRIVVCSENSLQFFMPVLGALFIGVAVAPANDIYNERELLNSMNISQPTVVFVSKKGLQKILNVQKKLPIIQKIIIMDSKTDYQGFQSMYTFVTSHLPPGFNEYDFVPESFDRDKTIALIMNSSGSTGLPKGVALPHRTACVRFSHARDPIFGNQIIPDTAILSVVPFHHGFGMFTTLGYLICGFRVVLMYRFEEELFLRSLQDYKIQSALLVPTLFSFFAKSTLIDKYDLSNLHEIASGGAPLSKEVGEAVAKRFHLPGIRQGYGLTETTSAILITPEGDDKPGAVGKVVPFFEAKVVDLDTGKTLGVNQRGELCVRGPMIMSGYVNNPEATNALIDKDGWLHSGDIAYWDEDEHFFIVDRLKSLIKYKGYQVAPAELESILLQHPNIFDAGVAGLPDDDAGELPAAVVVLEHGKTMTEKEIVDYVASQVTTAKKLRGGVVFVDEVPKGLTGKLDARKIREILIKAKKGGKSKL
Thyroid hormone receptor beta (Homo sapiens), sequence (P10828 whole entry, looked up): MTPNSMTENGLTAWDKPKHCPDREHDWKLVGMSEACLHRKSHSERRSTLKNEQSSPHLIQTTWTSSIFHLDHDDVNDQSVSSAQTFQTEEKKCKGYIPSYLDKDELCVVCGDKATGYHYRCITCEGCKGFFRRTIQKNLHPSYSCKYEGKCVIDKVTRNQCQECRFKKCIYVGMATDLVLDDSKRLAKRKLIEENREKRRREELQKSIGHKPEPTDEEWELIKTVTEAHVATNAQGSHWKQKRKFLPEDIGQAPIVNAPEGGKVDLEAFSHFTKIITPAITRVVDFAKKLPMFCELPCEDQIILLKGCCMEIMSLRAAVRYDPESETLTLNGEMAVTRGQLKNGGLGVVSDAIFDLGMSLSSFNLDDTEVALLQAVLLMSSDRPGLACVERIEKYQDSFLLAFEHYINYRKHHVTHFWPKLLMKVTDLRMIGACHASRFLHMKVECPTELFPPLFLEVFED
Peroxisome proliferator-activated receptor gamma (Homo sapiens), sequence (P37231 whole entry, looked up): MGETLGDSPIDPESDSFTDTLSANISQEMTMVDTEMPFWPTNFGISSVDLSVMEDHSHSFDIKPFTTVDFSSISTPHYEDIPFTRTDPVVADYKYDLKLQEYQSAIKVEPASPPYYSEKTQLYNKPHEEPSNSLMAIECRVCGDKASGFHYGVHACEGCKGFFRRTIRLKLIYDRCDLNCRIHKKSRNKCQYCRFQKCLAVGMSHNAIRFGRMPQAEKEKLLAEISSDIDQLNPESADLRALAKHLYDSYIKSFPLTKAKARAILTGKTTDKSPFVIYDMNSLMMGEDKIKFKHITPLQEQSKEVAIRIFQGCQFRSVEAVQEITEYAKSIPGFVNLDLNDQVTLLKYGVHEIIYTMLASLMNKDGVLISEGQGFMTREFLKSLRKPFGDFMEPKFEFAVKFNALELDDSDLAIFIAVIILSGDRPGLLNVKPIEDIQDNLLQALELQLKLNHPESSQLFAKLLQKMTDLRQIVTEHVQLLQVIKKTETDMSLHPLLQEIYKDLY
Voltage-gated inwardly rectifying potassium channel KCNH2 (Homo sapiens), sequence (Q12809 whole entry, looked up): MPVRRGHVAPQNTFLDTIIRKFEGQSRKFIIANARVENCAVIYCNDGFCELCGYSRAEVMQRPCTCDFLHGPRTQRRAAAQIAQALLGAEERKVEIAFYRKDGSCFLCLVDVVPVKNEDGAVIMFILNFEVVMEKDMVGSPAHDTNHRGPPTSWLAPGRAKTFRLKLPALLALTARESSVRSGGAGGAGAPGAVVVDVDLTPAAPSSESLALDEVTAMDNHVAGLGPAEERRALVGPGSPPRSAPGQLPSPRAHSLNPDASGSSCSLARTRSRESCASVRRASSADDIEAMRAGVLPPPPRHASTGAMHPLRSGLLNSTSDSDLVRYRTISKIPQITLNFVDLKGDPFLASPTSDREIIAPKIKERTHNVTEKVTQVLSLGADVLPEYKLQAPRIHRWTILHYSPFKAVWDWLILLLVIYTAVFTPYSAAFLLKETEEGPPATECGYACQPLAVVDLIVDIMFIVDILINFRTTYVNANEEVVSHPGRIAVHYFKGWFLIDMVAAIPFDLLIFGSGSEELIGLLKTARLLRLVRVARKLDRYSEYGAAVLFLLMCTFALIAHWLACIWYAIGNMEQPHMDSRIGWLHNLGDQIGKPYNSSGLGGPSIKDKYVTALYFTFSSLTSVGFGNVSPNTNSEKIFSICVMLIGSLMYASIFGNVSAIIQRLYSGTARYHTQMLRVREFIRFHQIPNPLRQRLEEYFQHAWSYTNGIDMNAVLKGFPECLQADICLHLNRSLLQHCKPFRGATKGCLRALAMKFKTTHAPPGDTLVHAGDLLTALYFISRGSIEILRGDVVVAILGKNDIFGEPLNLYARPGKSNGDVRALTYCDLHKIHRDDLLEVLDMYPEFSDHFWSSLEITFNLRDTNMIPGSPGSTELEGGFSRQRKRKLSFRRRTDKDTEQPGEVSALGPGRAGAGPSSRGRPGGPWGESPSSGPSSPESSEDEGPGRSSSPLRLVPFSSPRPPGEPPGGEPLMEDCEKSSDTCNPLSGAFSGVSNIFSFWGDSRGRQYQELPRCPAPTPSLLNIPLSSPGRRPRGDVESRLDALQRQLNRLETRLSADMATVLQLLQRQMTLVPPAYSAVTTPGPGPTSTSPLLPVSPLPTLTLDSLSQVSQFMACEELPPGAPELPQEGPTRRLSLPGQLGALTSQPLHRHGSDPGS

In the case of `O=C1C=CC(=O)C=C1`, the Potency entry in assay [1], in assay [3] and in assay [8] was “inactive” each time. Moreover, the results for the max response in assay [2], in assay [5] and in assay [6] were -3.86%, 4.26% and -9.47% (inactive), respectively. Besides, in assay [4], the compound was called inactive. In addition, the activity change % (negative = inhibition) in assay [7] is -10.9% (inactive).
Regarding `CC(C)Nc1ccc(Nc2ccccc2)cc1`, in assay [4], the compound was called inactive.
`C=CCN=C=S`: the max response was 2.45% in [2], -9.62% in assay [5] and 5.52% (inactive) in [6]. Further, the Potency entry in assay [3], in [8], in assay [9] and in assay [10] was “inactive” in each case. For the same compound, the result in [4] was inactive.
For the compound `O=[N+]([O-])C(Br)(CO)CO`, the Potency entry in [1] and in [8] was “inactive” throughout. Moreover, in [7], the activity change % (negative = inhibition) was 5.27% (inactive). For the same compound, in assay [10], the Potency was 28.7 µM (active).
`O=C(O)c1cc[c]([Hg][Cl])cc1`: the Potency entry in assay [1] and in [8] was “inactive” throughout. Besides, the outcome in assay [4] was inactive. Moreover, the activity change % (negative = inhibition) in [7] was -18.8% (inactive).
Consider `COCC(C)N(C(=O)CCl)c1c(C)csc1C` (stereo unspecified), for which the Potency in assay [1] was 39.8 µM (active). Further, the compound was called inactive in assay [4]. The Potency result in assay [8], in [9] and in [10] was “inactive” each time.
In the case of `COc1ccc2c(c1OC)C(=O)OC2C1c2cc3c(cc2CCN1C)OCO3` (stereo unspecified), the Potency result in assay [1] and in assay [3] was “inactive” each time. Moreover, the max response in [2] was 0.13%; in assay [5], -2.26%; in assay [6], 20.7% (inactive). Moreover, the compound was classed as inactive in [4]. For the same compound, the activity change % (negative = inhibition) in assay [7] is -14.3% (inactive). Further, the Potency in assay [8] was 15.8 µM (active) and inactive.
With `C[C@H]1CC[C@@H]2[C@@H](C)[C@H]3[C@H](C[C@H]4[C@@H]5CC=C6CC(O[C@@H]7O[C@H](CO)[C@H](O)[C@H](O[C@@H]8O[C@H](CO)[C@@H](O)[C@H](O)[C@H]8O)[C@H]7O[C@H]7O[C@@H](C)[C@H](O)[C@@H](O)[C@H]7O)CC[C@]6(C)[C@H]5CC[C@]34C)N2C1` (stereo partly specified), the Potency entry in assay [1], in assay [8] and in assay [9] was “inactive” in each case.
Take `NNC(N)=O`: the max response in assay [2] is -3.29%. In addition, the Potency entry in [3] and in assay [8] was “inactive” throughout. Besides, the compound was classed as inactive in assay [4]. Also, the activity change % (negative = inhibition) in assay [7] is -12% (inactive).
With `S=C=S`, the max response in [2] is -8.91%; in [5] it was -8.84%; in assay [6] it was 10.2% (inactive). Moreover, the Potency result in [3], in [8], in assay [9] and in [10] was “inactive” in each case. Also, the compound was classed as inactive in [4]. Further, the activity change % (negative = inhibition) in assay [7] was 5.87% (inactive).
As to `O=C(NCNC(=O)NC1C(=O)NC(=O)N1CO)NC1C(=O)NC(=O)N1CO` (stereo unspecified), the Potency result in assay [1], in assay [3], in assay [8], in assay [9] and in [10] was “inactive” throughout. Moreover, the values for the max response in assay [2], in assay [5] and in assay [6] were 0.0503%, -13% and -8.07% (inactive), respectively. The call in assay [4] was inactive. Further, in assay [7], the activity change % (negative = inhibition) was -0.544% (inactive).
Turning to `C[C@H]1CCC[C@H](O)CCCCCc2cc(O)cc(O)c2C(=O)O1`, the Potency result in [1], in assay [3], in [9] and in assay [10] was “inactive” each time. In addition, the max response in [2] is 13%; in assay [5] it was 7.61%; in [6], -34.3% (inactive).
Regarding `[O]=[Cd]`, the Potency result in [1], in assay [3], in assay [8], in assay [9] and in assay [10] was “inactive” each time. Also, the figures for the max response in [2], in assay [5] and in assay [6] were -12.6%, -14.7% and -2.87% (inactive), respectively. Moreover, the call in assay [4] was inactive. For the same compound, the activity change % (negative = inhibition) in assay [7] was -10.1% (inactive).
For the compound `O=c1[nH]c(=O)n(Cl)c(=O)n1Cl`, the Potency entry in assay [1], in assay [3], in assay [9] and in assay [10] was “inactive” throughout. Besides, in [2], the max response was -3.39%. Also, in [4], the compound was called inactive. The activity change % (negative = inhibition) in assay [7] was 1.99% (inactive).
`ClCC1CO1` (stereo unspecified): the Potency entry in [1], in assay [3], in assay [8], in assay [9] and in assay [10] was “inactive” in each case. Also, the max response in assay [2] is -12.3%; in assay [5], -5.61%; in [6], -1.88% (inactive). For the same compound, the activity change % (negative = inhibition) in assay [7] is 1.74% (inactive).
Regarding `Clc1ccccc1Cl`, the max response was -11.2% in assay [2], 5.72% in assay [5] and 14.3% (inactive) in [6]. Besides, the Potency entry in assay [3], in assay [8], in assay [9] and in assay [10] was “inactive” in each case. In assay [4], the outcome was inactive.
As for `ClC=C(Cl)Cl`, the Potency entry in [1], in assay [3], in [8], in [9] and in assay [10] was “inactive” in each case. Besides, the max response in assay [2] was -19%; in assay [5] it was -0.484% and -8.25%; in assay [6] it was 5.36% (inactive) and -18.5% (inactive). In addition, the call in assay [4] was inactive. In assay [7], the activity change % (negative = inhibition) was -2.56% (inactive).
For the compound `CCCCCl`, the max response in assay [2] is -0.522%; in assay [5], -8.74%; in assay [6], 21% (inactive). Also, the Potency result in [3], in assay [8], in assay [9] and in assay [10] was “inactive” throughout. Also, the result in assay [4] was inactive.
As for `O=[N+]([O-])c1ccc(F)c([N+](=O)[O-])c1`, the activity change % (negative = inhibition) in assay [7] was 5.42% (inactive). For the same compound, the Potency result in assay [9] and in assay [10] was “inactive” throughout.
Turning to `C[CH2][Hg][S]c1ccccc1C(=O)O`, the Potency in assay [10] is 1.28 µM (active).
Take `COC1=CC=C2[C@H]3Cc4ccc(OC)c5c4[C@@]2(CCN3C)[C@H]1O5`: the Potency entry in [8], in assay [9] and in assay [10] was “inactive” in each case.
On to `CC(Cc1ccccc1)NC=O` (stereo unspecified), for which the Potency entry in [8], in assay [9] and in [10] was “inactive” throughout.
As for `CN1CCCC(=C(c2cccs2)c2cccs2)C1`, the Potency in assay [8] is 8.91 µM (active). Besides, the Potency result in assay [9] and in [10] was “inactive” each time.
For the compound `C[N+]1(C)CCCCC1COC(=O)C(O)(c1ccccc1)c1ccccc1` (stereo unspecified), the Potency entry in assay [8], in [9] and in [10] was “inactive” each time.
As to `O=P(O)(O)C(Cl)(Cl)P(=O)(O)O`, the Potency result in assay [8], in [9] and in assay [10] was “inactive” each time.
`CCON=O`: the Potency entry in assay [8], in assay [9] and in assay [10] was “inactive” each time.
As for `O=C1CC[C@@]2(O)C3Cc4ccc(O)c5c4C2(CCN3CC2CC2)[C@H]1O5` (stereo partly specified), in [8], the Potency is 11.2 µM (active). Further, the Potency result in assay [9] and in [10] was “inactive” in each case.
For the compound `COc1ccc(OC)c(C(O)C(C)N)c1` (stereo unspecified), the Potency entry in assay [8], in assay [9] and in assay [10] was “inactive” each time.
In the case of `CCCC(=O)OC(C(Cl)(Cl)Cl)P(=O)(OC)OC` (stereo unspecified), the Potency entry in [8], in assay [9] and in assay [10] was “inactive” in each case.
As to `CNC(C)C(O)c1ccc(O)cc1` (stereo unspecified), the Potency result in assay [8], in assay [9] and in assay [10] was “inactive” each time.
With `N#CC1(N2CCCCC2)CCCCC1`, the Potency result in assay [8], in assay [9] and in [10] was “inactive” throughout.
Consider `FC(F)OC(F)(F)C(F)Cl` (stereo unspecified), for which the Potency entry in assay [8], in [9] and in [10] was “inactive” throughout.
Turning to `CC(=O)OO`, the Potency entry in assay [8], in [9] and in assay [10] was “inactive” in each case.
Take `NCC(O)c1cccc(O)c1` (stereo unspecified): the Potency entry in [8], in assay [9] and in assay [10] was “inactive” in each case.
In the case of `O=C1CN=C(c2ccccc2)c2cc(Cl)ccc2N1CC1CC1`, the Potency result in assay [8], in assay [9] and in [10] was “inactive” each time.
On to `CCC1(C)CC(=O)NC(=O)C1`, for which the Potency entry in assay [8], in [9] and in assay [10] was “inactive” throughout.
